From PubChem BioAssay (Tox21)
Records with an inconclusive call do not appear. Active and inactive are the calls of the source. Calls come from the whole dose curve; as a rule, active = well fitted curve in the direction sought with a large enough effect in the repeat runs; inconclusive = weak or mixed curves; inactive = no such curve, though single readings can be large; an effect the other way counts as inactive or inconclusive.

Legend:
[1] = A CellTox Green Cytotoxicity Assay to monitor cytotoxicity in HEK293 cells - 40 hour (AID 1224871); note: nearly all actives have a fitted effect of over 45% in size
Procedure, shortened: (§1)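 Fluorescence from a DNA-binding dye excluded by viable cells was measured repeatedly in the same HEK293 wells (600 cells/well) during continuous compound exposure at 37 C. Each assay gives one read point: 0, 8, 16, 24, 32 or 40 h.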

[2] = qHTS RealTime-Glo MT Cell Viability Assay in HEK293 cells - 16 hour (AID 1224872); note: nearly all actives have a fitted effect of over 50% in size; note: potency is the fitted concentration of half-maximal effect
Procedure, shortened: (§2)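 Tox21 10K qHTS, HEK293, 600 cells/well, RealTime-Glo reagent co-dispensed with cells; 5 h preincubation, compound by pintool, 37 C, luminescence at 0–40 h.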

[3] = qHTS RealTime-Glo MT Cell Viability Assay in HepG2 cells - 8 hour (AID 1224873); note: nearly all actives have a fitted effect of over 55% in size
Procedure, shortened: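 Real-time viability: cells seeded at 600 per well together with NanoLuc and cell-permeant prosubstrate, compounds added after 5 h incubation. Luminescence tracked at 0, 8, 16, 24, 32 and 40 h of exposure.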

[4] = qHTS RealTime-Glo MT Cell Viability Assay in HEK293 cells - 40 hour (AID 1224874); details: RealTime-Glo luminescence; max response: stronger effect = lower value; note: nearly all actives have a fitted effect of over 50% in size; note: potency is the fitted concentration of half-maximal effect
Procedure, shortened: (§3)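 Luminescence, which tracks viable cell number through reduction of the prosubstrate to a NanoLuc substrate, was read over continuous 37 C culture. Cells (600/well) were premixed with reagent and rested 5 h before 23 nL of compound in DMSO was pinned.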

[5] = A CellTox Green Cytotoxicity Assay to monitor cytotoxicity in HEK293 cells - 24 hour (AID 1224875); note: series mostly up to about 77 µM; nearly all actives have a fitted effect of over 45% in size
Procedure, shortened: as §1

[6] = qHTS RealTime-Glo MT Cell Viability Assay in HepG2 cells - 32 hour (AID 1224877); note: nearly all actives have a fitted effect of over 55% in size
Procedure, shortened: (§4)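 Cells + NanoLuc/prosubstrate dispensed (600 cells/well) → 5 h at 37 C/5% CO2 → compounds in DMSO transferred → 40 h incubation at 37 C, luminescence read at 0, 8, 16, 24, 32, 40 h.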

[7] = A CellTox Green Cytotoxicity Assay to monitor cytotoxicity in HepG2 cells - 24 hour (AID 1224878); note: nearly all actives have a fitted effect of over 45% in size; note: potency is the fitted concentration of half-maximal effect
Procedure, shortened: (§5)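 Real-time cytotoxicity: fluorescence of a cell-impermeant cyanine dye binding DNA of dead HepG2 cells, measured repeatedly (0–40 h) during compound exposure at 37 C. Cells seeded 600/well with reagent, dosed after 5 h.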

[8] = A CellTox Green Cytotoxicity Assay to monitor cytotoxicity in HepG2 cells - 40 hour (AID 1224879); note: nearly all actives have a fitted effect of over 40% in size; note: potency is the fitted concentration of half-maximal effect
Procedure, shortened: as §5

[9] = qHTS RealTime-Glo MT Cell Viability Assay in HEK293 cells - 0 hour (AID 1224880); note: top concentration of the series differs between compounds; nearly all actives have a fitted effect of over 45% in size
Procedure, shortened: as §3

[10] = A CellTox Green Cytotoxicity Assay to monitor cytotoxicity in HEK293 cells - 32 hour (AID 1224881); note: nearly all actives have a fitted effect of over 40% in size
Procedure, shortened: as §1

[11] = A CellTox Green Cytotoxicity Assay to monitor cytotoxicity in HepG2 cells - 0 hour (AID 1224882); note: nearly all actives have a fitted effect of over 35% in size
Procedure, shortened: as §5

[12] = A CellTox Green Cytotoxicity Assay to monitor cytotoxicity in HepG2 cells - 32 hour (AID 1224883); note: nearly all actives have a fitted effect of over 50% in size; note: potency is the fitted concentration of half-maximal effect
Procedure, shortened: as §5

[13] = A CellTox Green Cytotoxicity Assay to monitor cytotoxicity in HEK293 cells - 8 hour (AID 1224884); note: nearly all actives have a fitted effect of over 35% in size
Procedure, shortened: as §1

[14] = qHTS RealTime-Glo MT Cell Viability Assay in HepG2 cells - 16 hour (AID 1224885); note: nearly all actives have a fitted effect of over 50% in size
Procedure, shortened: as §4

[15] = qHTS RealTime-Glo MT Cell Viability Assay in HEK293 cells - 24 hour (AID 1224886); note: nearly all actives have a fitted effect of over 50% in size; note: potency is the fitted concentration of half-maximal effect
Procedure, shortened: as §2

[16] = qHTS RealTime-Glo MT Cell Viability Assay in HEK293 cells - 8 hour (AID 1224887); note: nearly all actives have a fitted effect of over 50% in size; note: potency is the fitted concentration of half-maximal effect
Procedure, shortened: as §3

[17] = A CellTox Green Cytotoxicity Assay to monitor cytotoxicity in HEK293 cells - 16 hour (AID 1224888); note: nearly all actives have a fitted effect of over 35% in size
Procedure, shortened: as §1

[18] = qHTS RealTime-Glo MT Cell Viability Assay in HepG2 cells - 0 hour (AID 1224889); note: nearly all actives have a fitted effect of over 50% in size
Procedure, shortened: as §4

[19] = A CellTox Green Cytotoxicity Assay to monitor cytotoxicity in HepG2 cells - 16 hour (AID 1224876); note: nearly all actives have a fitted effect of over 45% in size; note: potency is the fitted concentration of half-maximal effect
Procedure, shortened: as §5
% is set by controls: 0 for no effect and ±100 for the full control effect.

CCCCCC1CCC(=O)O1 (configuration not stated)
inactive: Potency [1] | Potency [2] | outcome [3] | max response [4] 24.1% | Potency [5] | Potency [6] | Potency [7] | Potency [8] | Potency [9] | Potency [10] | Potency [11] | Potency [12] | Potency [13] | outcome [14] | Potency [15] | Potency [16] | Potency [17] | Potency [18]

O=S(=O)(O)c1cc(Cl)c(Cl)cc1Cl
inactive: Potency [1] | Potency [2] | outcome [3] | max response [4] -19.4% | Potency [5] | Potency [6] | Potency [8] | Potency [9] | Potency [10] | Potency [11] | Potency [12] | outcome [14] | Potency [15] | Potency [16] | Potency [17] | Potency [18]

NC(=O)c1cc[n+](CC2=C(C(=O)[O-])N3C(=O)[C@@H](NC(=O)Cc4cccs4)[C@H]3SC2)cc1
inactive: Potency [1] | Potency [2] | outcome [3] | max response [4] 4.75% | Potency [5] | Potency [6] | Potency [7] | Potency [8] | Potency [9] | Potency [10] | Potency [11] | Potency [12] | Potency [13] | outcome [14] | Potency [15] | Potency [16] | Potency [17] | Potency [18]

CCCCOC(=O)CC#N
inactive: Potency [1] | Potency [2] | outcome [3] | max response [4] 7.32% | Potency [5] | Potency [19] | Potency [6] | Potency [7] | Potency [8] | Potency [9] | Potency [11] | Potency [12] | Potency [13] | outcome [14] | Potency [15] | Potency [16] | Potency [17] | Potency [18]

Nc1ccc(F)cc1F
inactive: Potency [1] | Potency [2] | outcome [3] | max response [4] -13.8% | Potency [5] | Potency [19] | Potency [6] | Potency [8] | Potency [9] | Potency [10] | Potency [11] | Potency [12] | Potency [13] | outcome [14] | Potency [15] | Potency [16] | Potency [17] | Potency [18]

CC(C)CC(C)(C)C
inactive: outcome [3] | max response [4] -17.8% | Potency [19] | Potency [6] | Potency [7] | Potency [8] | Potency [11] | Potency [12] | Potency [13] | outcome [14]

O=C(O)c1cc(C(=O)O)c(C(=O)O)cc1C(=O)O
inactive: Potency [1] | Potency [2] | max response [4] 0.796% | Potency [5] | Potency [19] | Potency [6] | Potency [8] | Potency [9] | Potency [11] | Potency [12] | Potency [13] | outcome [14] | Potency [15] | Potency [16] | Potency [17] | Potency [18]

OCCCO
inactive: Potency [1] | Potency [2] | outcome [3] | max response [4] 16.2% | Potency [5] | Potency [6] | Potency [7] | Potency [8] | Potency [9] | Potency [11] | Potency [12] | Potency [15] | Potency [16] | Potency [17] | Potency [18]

CC(C)(C)c1ccc(CCC=O)cc1
inactive: Potency [1] | Potency [2] | outcome [3] | max response [4] 3.22% | Potency [5] | Potency [19] | Potency [6] | Potency [9] | Potency [10] | Potency [11] | Potency [13] | outcome [14] | Potency [15] | Potency [16] | Potency [17] | Potency [18]

Clc1cc(Cl)c2c(c1)N=C1CCCCCN1C2
inactive: Potency [1] | outcome [3] | Potency [5] | Potency [19] | Potency [6] | Potency [7] | Potency [8] | Potency [9] | Potency [10] | Potency [11] | Potency [12] | Potency [13] | Potency [17] | Potency [18]
active: Potency [2] 21.3 µM | Potency [4] 23.9 µM | Potency [15] 19 µM

O=C(Cl)c1cc(Cl)cc(Cl)c1
inactive: Potency [1] | Potency [2] | max response [4] -8.34% | Potency [5] | Potency [6] | Potency [7] | Potency [8] | Potency [9] | Potency [10] | Potency [11] | Potency [12] | Potency [13] | outcome [14] | Potency [15] | Potency [16] | Potency [17] | Potency [18]

CCc1c(C)[nH]c2c1C(=O)C(CN1CCOCC1)CC2 (configuration not stated)
inactive: Potency [1] | Potency [2] | outcome [3] | max response [4] 2.91% | Potency [5] | Potency [19] | Potency [6] | Potency [7] | Potency [8] | Potency [9] | Potency [11] | Potency [12] | Potency [13] | Potency [15] | Potency [16] | Potency [17] | Potency [18]

CO[C@@H]1COCC[C@@H]1N[C@@H]1CC[C@@](C(=O)N2CCc3ncc(C(F)(F)F)cc3C2)(C(C)C)C1
inactive: Potency [1] | Potency [5] | Potency [6] | Potency [7] | Potency [8] | Potency [9] | Potency [10] | Potency [11] | Potency [12] | Potency [13] | Potency [17] | Potency [18]
active: Potency [2] 17.3 µM | Potency [4] 17.3 µM | Potency [15] 17.3 µM | Potency [16] 15.4 µM

C[C@H](CN1CCCC1)C(=O)c1ccc(C(F)(F)F)cc1
active: Potency [19] 21.3 µM | Potency [7] 21.3 µM | Potency [8] 21.3 µM | Potency [12] 21.3 µM
inactive: outcome [3] | Potency [9] | Potency [11] | Potency [13] | Potency [17] | Potency [18]
